Each molecule was assayed against NAD-dependent deacetylase Sirtuin 1 (human, UniProt Q96EB6) (assay: primary screen, percent inhibition; higher = more effect of the substance). Settings: 10 µM.
Parameters: mean of n = 4
Description: Note that the inhibitory assay was conducted with NAD+.

Chain of NAD-dependent deacetylase Sirtuin 1 (Q96EB6 2-747 limits assumed): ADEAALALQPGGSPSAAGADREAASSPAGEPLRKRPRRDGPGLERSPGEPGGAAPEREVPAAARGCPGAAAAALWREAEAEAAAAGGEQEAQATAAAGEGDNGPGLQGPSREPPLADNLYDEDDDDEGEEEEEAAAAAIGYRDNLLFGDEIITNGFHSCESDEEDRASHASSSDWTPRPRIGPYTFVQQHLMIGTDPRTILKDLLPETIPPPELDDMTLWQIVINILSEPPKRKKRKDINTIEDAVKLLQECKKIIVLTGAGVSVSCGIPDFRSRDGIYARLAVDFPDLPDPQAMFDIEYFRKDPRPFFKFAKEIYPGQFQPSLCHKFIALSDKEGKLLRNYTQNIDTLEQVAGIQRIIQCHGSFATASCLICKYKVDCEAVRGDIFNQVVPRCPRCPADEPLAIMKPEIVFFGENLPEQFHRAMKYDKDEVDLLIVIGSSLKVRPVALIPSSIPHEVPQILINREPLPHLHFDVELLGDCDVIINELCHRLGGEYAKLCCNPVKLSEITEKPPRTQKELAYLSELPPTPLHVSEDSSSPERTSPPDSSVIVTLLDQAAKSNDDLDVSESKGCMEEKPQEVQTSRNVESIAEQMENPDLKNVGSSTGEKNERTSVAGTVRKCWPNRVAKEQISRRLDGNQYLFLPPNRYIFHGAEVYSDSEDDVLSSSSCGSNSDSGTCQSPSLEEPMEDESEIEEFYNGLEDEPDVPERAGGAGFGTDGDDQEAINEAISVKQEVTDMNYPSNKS

| Compound | TSA(without NAD+) / Inhibitory assay (Promega kit) / Mean (%) | TSA(with NAD+) / Inhibitory assay (Promega kit) / Mean (%) |
| --- | --- | --- |
| O=C(NN/C=C1/C(=O)N(c2cccc(C(F)(F)F)c2)C(=O)c2ccccc21)c1cccc(S(=O)(=O)Nc2ccccc2Cl)c1 | -38.6 |  |
| O=C(CSc1nnnn1-c1ccc(O)cc1)N1N=C(c2ccc3ccccc3c2)CC1c1ccccc1 (stereo not shown) | 28.5 |  |
| CCOc1cc(/C=N/NC(=O)c2cc3c(s2)CCCC3)ccc1OCC(=O)Nc1cccc(C(F)(F)F)c1 | -2.14 |  |
| O=C1/C(=C/NNC(=O)C23CC4CC(CC(C4)C2)C3)c2ccccc2C(=O)N1Cc1ccccc1 | -173 |  |
| NC1=Nc2nc3ccccc3n2C(c2ccc(-c3ccc(C(=O)O)cc3)o2)N1 (stereo not shown) | 17.6 |  |
| Cc1cccc(NS(=O)(=O)c2cccc(C(=O)OCC(=O)NC(=O)NC34CC5CC(CC(C5)C3)C4)c2)c1 |  | 31 |
| NCc1nc2c(cnn2-c2ccccc2)c(=O)[nH]1 | 62.5 |  |
| O=C(Nc1cccc(S(=O)(=O)N2CCOCC2)c1)c1cn(-c2ccccc2)nc1-c1ccc(Cl)cc1 | 13.8 |  |
| COc1ccc(N(C)S(=O)(=O)c2cccc(C(=O)Nc3ccc(-n4cnnn4)cc3)c2)cc1 | 26.1 |  |
| COc1ccc(NC(=O)c2ccc(NC(=O)COC(=O)C34CC5CC(CC(Br)(C5)C3)C4)cc2)cc1 | 17.2 |  |
| O=C1/C(=C/c2cnn(-c3ccccc3)c2)Oc2cc(O)ccc21 | 9.45 |  |
| COC(=O)c1cc(-c2csc(NC(=O)c3cccc(NC(=O)c4cnoc4C)c3)n2)c[nH]1 | 30.1 |  |
| COc1ccc(N(C)S(=O)(=O)c2cccc(C(=O)Nc3ccc(Cl)cc3)c2)cc1 |  | 17.6 |
| Cc1ccc(C(=O)Nc2nc3ccc(NS(=O)(=O)c4ccc5c(c4)CCC(=O)N5)cc3s2)s1 | 31.3 |  |
| COc1ccc(N(C)S(=O)(=O)c2cccc(C(=O)Nc3ccc(Br)c(C(F)(F)F)c3)c2)cc1 | 5.07 |  |
| CC(=C/c1ccccc1)/C=N/NC(=O)c1cc(-c2ccc(C)cc2)n[nH]1 | 0.0522 |  |
| COc1ccc(NC(=O)CSc2nnc(Nc3ccc(SC(F)F)cc3)s2)cc1OC | 16.2 |  |
| COc1ccc(N(C)S(=O)(=O)c2cccc(C(=O)Nc3ccc4ccccc4c3)c2)cc1 | -4.02 |  |
| CCCCCCCCNC(=O)/C(C#N)=C/c1c[nH]c2ccccc12 | 9.56 |  |
| O=C(CCc1c[nH]c2ccccc12)Nc1nnc(-c2ccccc2)o1 | 10.8 |  |

| Compound | TSA(without NAD+) / Inhibitory assay (Promega kit) / Mean (%) | TSA(with NAD+) / Inhibitory assay (Promega kit) / Mean (%) |
| --- | --- | --- |
| O=C1NC(=S)NC(=O)C1=Cc1cn(-c2ccccc2)nc1-c1cc2ccccc2o1 |  | 57.2 |
| COc1ccc(N(C)S(=O)(=O)c2cccc(C(=O)Nc3ccc(Br)cc3)c2)cc1 |  | 29.2 |
| NC(=O)C1CCN(c2nc(-c3cccs3)nc3sc4c(c23)CCCC4)CC1 | 0.0174 |  |
| Cc1ccc(C(=O)Nc2ccc(NC(=O)NCC3CCCO3)cc2)cn1 (stereo not shown) | -1.1 |  |
| O=C(COc1ccccc1C(=O)Nc1ccc(S(=O)(=O)Nc2nccs2)cc1)Nc1cccc(C(F)(F)F)c1 | 10.1 |  |
| c1ccc(-c2[nH]c3c(ccc4ccccc43)c2-c2ccccc2)cc1 | -0.157 |  |
| Cc1ccc([N+](=O)[O-])cc1S(=O)(=O)Nc1ccc(C(=O)OC(C)C(=O)NC23CC4CC(CC(C4)C2)C3)cc1 (stereo not shown) | -3.81 |  |
| O=C(NC(=S)Nc1ccc(-c2nc3ccccc3[nH]2)cc1)C12CC3CC(CC(C3)C1)C2 | 22.7 |  |
| Oc1cccc2c1Cc1c-2nc2ccc(Cl)cc2c1-c1ccccc1Cl |  | 24.3 |
| Cc1ccc(N(C)S(=O)(=O)c2cccc(C(=O)Nc3ccc(Br)c(C)c3)c2)cc1 |  | 27 |
| Cc1sc2nc(CSc3ccccc3)nc(N3CCC(C(N)=O)CC3)c2c1C | -36.8 |  |
| Cc1nc(N2CCC(C(N)=O)CC2)c2c3c(sc2n1)CCCC3 | 11.5 |  |
| Cc1nc(-c2ccc(CCNC(=O)c3ccc(NC(=O)c4cccs4)cc3)s2)cs1 | 27 |  |
| Cc1ccc(N(C)S(=O)(=O)c2cccc(C(=O)Nc3ccc(C(N)=O)cc3)c2)cc1 | 0.783 |  |
| O=C1NC(=O)c2ccccc2/C1=C\NNC(=O)C12CC3CC(CC(C3)C1)C2 |  | 27.6 |
| Cc1cc(F)ccc1N1CCCC(Nc2ccc3nnnn3n2)C1 (stereo not shown) | 6.7 |  |
| CN(c1ccccc1)S(=O)(=O)c1cccc(NC(=O)CCCc2c[nH]c3ccccc23)c1 | -10.4 |  |
| O=C1/C(=C\c2cc(Br)cc(Br)c2O)CC/C1=C\c1cc(Br)cc(Br)c1O | 44.3 |  |
| NC(=O)c1cccc(NC(=O)c2cc3c(s2)-c2ccccc2CC3)c1 | 4.33 |  |
| Cc1nc(N2CCC(C(N)=O)CC2)c2c3c(sc2n1)CCCCC3 | 14.5 |  |

From publication PMC6925144, “A prospective compound screening contest identified broader inhibitors for Sirtuin 1” (Scientific Reports, 2019)
